Compound activity: PubChem BioAssay, several laboratories
NadD inh = NadD (S. aureus) enzyme inhibition. purified NadD enzyme, colorimetric absorbance read-out. inhibition, % at 20 µM. 360,000 compounds, 0.78% hits. AID 602399; in the data active = inhibition above about 26%
ARNT-TACC3 inh = disrupts binding between human ARNT and TACC3; Q9Y6A5; AlphaScreen His-ARNT PAS-B/GST-TACC3 binding, luminescence; TACC3 fragment carries E629A point mutation; inhibition, % at 9.99 µM; 390,000 compounds, 0.66% hits; AID 623870;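 active = mean inhibition of replicates at least 50% and at least half of replicates each reaching 50%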;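 also: 0% = complete ARNT plus TACC3 wells and 100% = ARNT alone without TACC3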
Neddyl block = inhibitors of human cullin neddylation | P61081+Q13564 | TR-FRET cullin neddylation, biochemical | inhibition, % at 25 µM | 360,000 compounds, 0.58% hits | AID 651699; in the data active = inhibition above about 36%
sPLA2-III inh = Blocks human group III sPLA2 activity. Q9NZ20. QFRET BODIPY PC-A2 liposome hydrolysis, fluorescence. inhibition, % at 12.2 µM. 370,000 compounds, 0.56% hits;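 active = inhibition above mean plus 3 SD of compounds lying within the high and low control bounds, cut at about 19% in these data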;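 also: 0% = median of test compound wells and 100% = no enzyme DMSO wells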
DAGLB inh = diacylglycerol lipase beta (human) inhibition; Q8NCG7; HEK293T DAGLB membrane lysate, EnzChek fluorogenic substrate; inhibition, % at 5.17 µM; 340,000 compounds, 0.059% hits; AID 504411; in the data active = inhibition above about 34%;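 also: 0% = enzyme with vehicle and 100% = wells lacking enzyme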
Target sequence (Q8NCG7 whole entry, looked up): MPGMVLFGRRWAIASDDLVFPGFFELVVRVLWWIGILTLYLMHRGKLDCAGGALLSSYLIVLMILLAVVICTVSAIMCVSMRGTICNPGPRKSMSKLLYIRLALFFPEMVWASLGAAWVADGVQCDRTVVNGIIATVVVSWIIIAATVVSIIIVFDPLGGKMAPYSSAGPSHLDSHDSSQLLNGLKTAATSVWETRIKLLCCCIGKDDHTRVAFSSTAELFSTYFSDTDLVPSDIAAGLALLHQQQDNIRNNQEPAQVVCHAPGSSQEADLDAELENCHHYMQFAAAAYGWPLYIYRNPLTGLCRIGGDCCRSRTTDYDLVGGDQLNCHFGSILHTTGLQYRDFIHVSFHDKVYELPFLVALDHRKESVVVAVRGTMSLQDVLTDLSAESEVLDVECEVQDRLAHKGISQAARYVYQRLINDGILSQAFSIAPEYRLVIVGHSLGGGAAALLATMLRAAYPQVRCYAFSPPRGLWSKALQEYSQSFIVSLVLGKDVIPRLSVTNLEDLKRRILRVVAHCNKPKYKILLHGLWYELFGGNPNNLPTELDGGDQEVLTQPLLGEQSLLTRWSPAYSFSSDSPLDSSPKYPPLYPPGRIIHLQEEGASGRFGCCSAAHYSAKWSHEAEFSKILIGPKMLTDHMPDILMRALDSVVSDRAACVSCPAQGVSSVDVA
NadD conf = NadD (S. aureus) inhibition, single concentration confirmation | purified S. aureus NadD, colorimetric enzyme assay | inhibition, % at 20 µM | 2,000 compounds, 13% hits | shares compounds with NadD inh; in the data active = inhibition mostly above about 42%, no sharp cut-off; inactive = mostly below about 42%
An asterisk follows results filed as active; . = no result shown. An excerpt weighted towards active compounds, which were near 2% of everything screened.

SMILES | NadD inh | ARNT-TACC3 inh | Neddyl block | sPLA2-III inh | DAGLB inh | NadD conf
COc1ccc(Cc2c(-c3ccco3)nc3ccc(Cl)cn23)c(C)c1 | 42.2* | . | -0.1 | -0.5 | . | 8.2
COc1ccccc1/C=C1/SC(=O)N(CCC(=O)Nc2ccc(S(=O)(=O)Nc3nccs3)cc2)C1=O | 56.3* | -1.4 | -8.2 | -109.9 | 2.2 | 33.4
OCCN=Cc1c(O)[nH]c2ccccc12 | 2.3 | -7.1 | 2.0 | 6.0 | -1.6 | .
C/C(=N\NC(N)=S)C1=CCC2C3CC[C@H]4CC(O)CC[C@]4(C)C3CC[C@]12C (some centres not stated) | 36.4* | -0.3 | 6.8 | 1.5 | 1.3 | 11.8
Cc1cc(-c2cc(-c3ccc(Cl)cc3)nc(N)c2C#N)co1 | 84.2* | 15.5 | 37.0 | 14.3 | 10.5 | 40.9
CCOc1ccc2nc(NC(=O)c3cccc(-c4cc5ccccc5oc4=O)c3)sc2c1 | 38.8* | -1.5 | 35.4 | -0.3 | 0.1 | 4.7
O=C(N/N=C/c1ccccn1)c1cc(-c2ccc(Br)cc2)nc2ccccc12 | 32.0* | -4.0 | 46.2* | -1.1 | 2.2 | 6.5
O=C(c1ccc2snnc2c1)N1CCCCC1 | 51.7* | . | -5.3 | 1.7 | 0.5 | 1.3
CCCc1cc(NCCCCO)n2c(nc3ccccc32)c1C#N | 0.0 | -6.3 | . | -3.6 | -0.2 | .
CC1CC(C)(C)CC2(C1)NC(=O)N(CC(=O)Nc1cc(C(F)(F)F)ccc1N1CCCCC1)C2=O (configuration not stated) | 41.8* | 1.1 | -17.4 | 8.9 | -3.1 | 0.1
NC(=O)[C@H]1CC2(CC(c3cccc(NC(=O)CC(c4ccccc4)c4ccccc4)c3)=NO2)CN1C(=O)CC(c1ccccc1)c1ccccc1 (some centres not stated) | 41.7* | -0.2 | -19.6 | -38.1 | 1.7 | 18.8
O=C(C[C@H]1CC[C@H]2[C@@H](COC[C@@H](O)CN2Cc2ccc(Oc3ccccc3)cc2)O1)N1CCCCC1 | . | 17.5 | . | . | . | .
O=C(NC1CCCCC1)c1nn2c(C(F)(F)F)cc(-c3ccco3)nc2c1Br | 22.9 | 2.9 | 8.4 | 7.0 | 1.5 | .
COC(=O)c1cc2ccccc2c([N+](=O)[O-])c1O | -3.7 | -1.9 | -49.8 | -14.1 | 5.1 | .
Cc1sc(NC(=O)c2cc(-c3ccc(Cl)cc3)nc3ccccc23)c(C(N)=O)c1C | 33.0* | . | 11.8 | 0.5 | -0.3 | 5.9
Cc1sc2nc(SCc3nc4ccccc4[nH]3)n(Cc3ccco3)c(=O)c2c1C | 35.0* | -7.4 | -0.3 | 1.6 | -2.2 | 38.0
Cc1nc(Nc2ccc(Cl)c(Cl)c2)sc1C(/C=C/c1ccc2c(c1)OCO2)=NNc1ccc([N+](=O)[O-])cc1[N+](=O)[O-] | 48.1* | -8.4 | -4.2 | -1.9 | 3.4 | 0.2
O=c1[nH]c(C2CCN(S(=O)(=O)c3ccc4c(c3)OCCO4)CC2)nc2c1nnn2Cc1ccccc1 | 2.0 | 8.1 | 6.9 | -30.3 | 0.8 | .
O=C(C[C@H]1CC[C@@H]2[C@H](COC[C@H](O)CN2Cc2ccc(F)cc2)O1)NCc1ccncn1 | . | -0.9 | . | . | . | .
COC(=O)[C@@H]1[C@@H](CO)[C@@H]2Cn3c(ccc(-c4ccncc4)c3=O)[C@@H]2N1Cc1cccc(F)c1 | . | -2.4 | . | . | . | .
COc1ccc(/C=N/NC(=O)c2ccn[nH]2)cc1COc1ccc([N+](=O)[O-])c(C)c1 | 30.9* | . | -20.7 | -19.1 | . | 21.7
CC(C)CNC(=O)[C@@]1(c2ccc([N+](=O)[O-])cc2)CC(=O)N(CC23CC4CC(CC(C4)C2)C3)[C@@H]1c1ccc(CO)cc1 | . | 9.8 | . | . | . | .
CCc1cccc2cc3c(N)c(C(=O)Nc4ccc(S(=O)(=O)N5CCCC5)cc4)sc3nc12 | 44.1* | -3.7 | 6.2 | -15.1 | -10.2 | 16.3
CCn1c(-c2ccc3[nH]c(C)c(C)c3c2)n[nH]c1=S | -2.1 | -12.6 | 18.1 | 13.0 | 5.2 | .
Cc1ccc(-c2nc3c4ccccc4ccn3c2Cc2ccccc2C(F)(F)F)cc1 | 30.6* | . | 27.7 | -6.4 | . | 18.5
SMILES | NadD inh | ARNT-TACC3 inh | Neddyl block | sPLA2-III inh | DAGLB inh | NadD conf
O=c1[nH]c(C2CCCN(S(=O)(=O)c3cccc(Cl)c3)C2)nc2c1nnn2Cc1ccc2c(c1)OCCO2 (configuration not stated) | 58.3* | -23.8 | -1.0 | -1.5 | 9.7 | 57.3*
CCc1ccc(NC(=O)/C(C#N)=C/c2cn(CC(=O)O)c3ccccc23)cc1 | 10.0 | 10.0 | -10.1 | -9.1 | 3.0 | .
COc1cccc(OCc2cc(/C=N/Nc3ccc(C(=O)O)cc3)ccc2OC)c1 | 46.4* | 11.3 | 13.0 | -1.0 | 2.7 | 53.4*
CC(=O)Nc1cncc(-c2ccccc2C(C)=O)n1 | 0.0 | . | -2.8 | 10.9 | . | .
CO[C@H]1CN(C)C(=O)c2cc(NC(=O)C3CC3)ccc2OC[C@@H](C)N(C(C)=O)C[C@@H]1C | . | -0.5 | . | . | . | .
COc1ccc2c(c1)-c1c(ssc1=S)C(C)(C)N2S(=O)(=O)c1ccc(C)cc1 | 0.6 | 1.4 | -25.2 | 13.1 | 23.4 | .
CCC(=O)N(C)C[C@H]1Oc2ncc(C3=CCCC3)cc2C(=O)N([C@@H](C)CO)C[C@H]1C | . | -1.2 | . | . | . | .
O=S(=O)(N[C@@H]1CC[C@@H](CCn2cc(-c3ccccc3F)nn2)O[C@@H]1CO)c1ccc(Cl)cc1 | . | 8.5 | . | . | . | .
O=C(N/N=C\C=C\c1ccco1)c1cc(-c2ccc3ccccc3c2)n[nH]1 | 54.2* | -11.6 | 6.2 | 0.2 | 9.7 | 69.4*
COc1ccccc1Nc1nc(N)nc(CN2CCN(Cc3ccccc3)CC2)n1 | 5.7 | 19.1 | 2.6 | 3.6 | 1.9 | .
COc1ccc(Cc2c(-c3ccco3)nc3c(C)cc(Br)cn23)c(C)c1 | 5.3 | . | -43.7 | 7.0 | . | .
Cc1ccc(Cc2c(-c3ccco3)nc3ccc(Br)cn23)cc1 | 29.7* | . | -499.5 | -3.2 | . | 17.5
CCN(CC)S(=O)(=O)c1ccc(C(=O)NNc2nc(-c3ccccc3)c3cc(Br)ccc3n2)cc1 | 34.6* | 0.1 | -11.6 | -4.7 | -9.6 | 19.6
O=C(COc1ccc(-c2ccccc2)cc1)N/N=C/c1cc(O)ccc1Br | 30.5* | . | -4.7 | -46.6 | -9.6 | 28.7
CC(=O)Nc1ccc(NC2=Nc3ccccc3N3C2=Nc2c(c(C)nn2-c2ccccc2)C3c2ccccc2)cc1 (configuration not stated) | 37.1* | . | 13.0 | 6.7 | 4.9 | 30.6
COc1ccc(Cc2c(-c3ccco3)nc3ccc(Br)cn23)c(C)c1 | 58.9* | . | -264.6 | 4.0 | . | 2.9
COc1ccc(-c2csc3ncnc(N4CCN(S(=O)(=O)c5cccc(Br)c5)CC4)c23)cc1 | 31.5* | 0.2 | -190.5 | -7.0 | -6.6 | 18.4
COc1ccc(CN2CCC(C)=CC2C)cc1 (configuration not stated) | . | -2.7 | . | . | . | .
CCC(=O)N(C)C[C@@H]1Oc2cc(C#CC3CCCC3)ccc2S(=O)(=O)N([C@H](C)CO)C[C@@H]1C | . | -3.7 | . | . | . | .
